mHTT-CaM PPI inh – disrupts binding of mutant huntingtin to calmodulin; P42858; AlphaScreen His-mHTT/GST-CaM binding, luminescence; inhibition, % at 15 µM; 190,000 tested, 3.6% active;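 also: 0% = both proteins with DMSO and 100% = one protein alone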
Pf apPOL inh – Pf-apPOL DNA polymerase inhibition. Recombinant Pf-apPOL, molecular beacon fluorescence, 1.5 h. AID 1794808. 210,000 tested, 0.25% active. inhibition, % at 10 µM
An asterisk follows results filed as active; i = inactive; nt = no result given; ! = a repeat was not active. This excerpt belongs to a sample that is enriched for hits. Rule as the data show it: active = inhibition above about 50%; inactive = the rest.

SMILES	mHTT-CaM PPI inh	Pf apPOL inh
Cc1nc2ccc(C(F)(F)F)cc2nc1C	nt	3
O=C1OC(c2cccc(F)c2)=N/C1=C\c1cccs1	24	8
CCOc1cccc(CN2CCCCCC2)c1O	5	-3
CCN1C(=O)/C(=C2\C=Cc3ccccc3N2CC)SC1=Nc1ccc(N2CCOCC2)cc1	0	-3
COc1ccc(NC(=O)C2CC2c2ccccc2)c(OC)c1 (stereo unspecified)	5	-6
Cc1ccc(NC(=O)c2cc(S(=O)(=O)NC3CCCC3)ccc2F)cc1Cl	20	-2
CCCN1CC=C2C(C#N)=C(N)C(C#N)(C#N)C(c3ccccc3Cl)C2C1 (stereo unspecified)	38	-2
O=C(Nc1ccccc1NC(=O)C1CCC1)c1ccccc1F	-17	-12
c1ccc(-c2nnc(-c3ccccn3)nc2-c2ccccc2)cc1	44	-2
CC(=O)N1CCc2cc(Br)cc(S(=O)(=O)Nc3ccc(C)c(C)c3)c21	14	-6
Clc1ccc(OCCCN2CCOCC2)cc1	1	-2
Cc1cccc(C(=O)N2CCc3c(c(C(=O)NCc4ccccc4)nn3C)C2)c1	88*	-12
CCN1CCc2c(sc(N)c2C#N)C1	7	-22
O=[N+]([O-])c1ccc2[nH]c3c(c2c1)CCCC3NC1Cc2ccccc2C1 (stereo unspecified)	93*	-2
COc1ccc(CCNC(=O)CCN2N=C(c3ccccc3)CCC2=O)cc1OC	1	-18
O=C(Nc1ccccc1)C1CCN(c2cn[nH]c(=O)c2)CC1	3	2
COc1ccc(-c2[nH]n(-c3nc4ccccc4s3)c(=O)c2C=NCCN2CCOCC2)cc1	68*	2
Cc1onc(-c2ccccc2)c1C1=N/C(=C\C=C\c2ccccc2)C(=O)O1	68*	-2
CCN(c1cccc(C)c1)C(C(=O)Nc1ccc(OC)cc1)c1cc2c(cc1[N+](=O)[O-])OCO2 (stereo unspecified)	24	-6
Cc1ccc(-c2nc(C(=O)NCCc3ccc(Cl)cc3)cs2)n1C	24	-3
O=C1CCc2c1[nH]c1ccc(C3CCCCC3)cc21	10	4
Cc1oc(C(=O)O)cc1COc1ccc2c(C)c(C)c(=O)oc2c1C	8	-6
COC(=O)c1ccc(NS(=O)(=O)c2ccc3[nH]c4c(c3c2)CCCCC4)cc1	68*	-1
Cc1cc(C)cc(N(CC(=O)Nc2ccc(F)c(Cl)c2)S(C)(=O)=O)c1	56*	-1
CC(=O)N1CCN(CC(=O)N2N=C(c3cccc(C)c3)CC2c2ccc(C)cc2)CC1 (stereo unspecified)	82*	-5
SMILES	mHTT-CaM PPI inh	Pf apPOL inh
Cc1ccc(NC(=O)Cc2nc(-c3ccccc3)n[nH]2)c(C)c1	1	-1
Cc1ccc(-c2cncc(C(=O)Nc3ccc4c(c3)OCCO4)c2)cc1	54*	-3
Cc1ccc(S(=O)(=O)CCC(=O)Nc2ccc(S(N)(=O)=O)cc2)cc1	-3	-3
CCc1c(O)nc2ccccn2c1=O	-8	73*
O=[N+]([O-])c1c(Cl)cc(O)c2c1C1C=CCC1C(c1ccccc1)N2 (stereo unspecified)	75*	3
CCN(CC)/C(=N\O)c1cccc([N+](=O)[O-])c1	i	-3
CC1CCN(S(=O)(=O)N2CCCC(C(=O)NC(C)C)C2)CC1 (stereo unspecified)	4	95*
Cc1onc(-c2c(Cl)cccc2Cl)c1C(=O)Nc1cc(=O)n(C)c(=O)n1C	2	-1
Cc1ccc(S(=O)(=O)N2CCSC2c2ccccc2Cl)c(C)c1 (stereo unspecified)	-55	-4
Cc1ccc(NC(=O)CC2Nc3cc(C)c(C)cc3NC2=O)c(Br)c1 (stereo unspecified)	64*!	-6
Cc1ccc(C)c(NC(=O)Cn2nc3c(cc2=O)CC(C)CC3)c1 (stereo unspecified)	-5	-2
CCn1cnc2c(-c3ccc(Br)cc3)csc2c1=O	-27	-14
O=C(c1ccccc1)N1CCCC2(C1)Nc1ccccc1NC2=NC1CCCC1 (stereo unspecified)	32	2
CC(C)Sc1ccc(Cc2nnc(NC(=O)Cc3ccc(F)cc3)o2)cc1	-18	-21
CCOc1ccc(C2C3=C(CCCC3=O)Nc3ncnn32)cc1 (stereo unspecified)	-7	-1
CCOc1ccc(C2=NC3(CCN(C)CC3)NC(c3cc(Cl)ccc3O)C2)cc1 (stereo unspecified)	9	0
CC(=O)NC(c1ccccc1Cl)c1ccc2cccnc2c1O (stereo unspecified)	100*	-6
O=C1CSC(c2ccccc2)N1c1ccc(Oc2ccccc2)cc1 (stereo unspecified)	78*	0
CC(=O)N1CCC2(CC1)N=C(c1ccc(F)cc1)CC(c1cc(Cl)ccc1O)N2 (stereo unspecified)	3	-4
CN1CCN(C(=O)c2ccccc2N2CCC(NC(=O)c3ccccc3)CC2)CC1	2	4
CCC/C=C/c1ccc(CN2C(C(C)C)C(=O)N(Cc3cn(Cc4ccco4)nn3)CCS2(=O)=O)cc1 (stereo unspecified)	57*	-1
CC1(C)CC(=O)C2=C(C1)Nc1nc(SCc3ccccc3)nn1C2c1cccs1 (stereo unspecified)	3	-6
Cc1ccc(C2CC(c3ccc(F)cc3)n3nnnc3N2)cc1 (stereo unspecified)	0	7
COc1cccc(NC(=O)N2CCN(C)c3ccccc32)c1	53*	0
CCc1ccc(S(=O)(=O)N2CCC(Cc3nc4cccnc4n3C)C2)cc1 (stereo unspecified)	8	-9
SMILES	mHTT-CaM PPI inh	Pf apPOL inh
Cc1ccc(NC(=O)C2CCN(S(=O)(=O)c3ccc(Br)s3)CC2)cc1Cl	-22	-1
O=S(=O)(c1ccc(F)cc1)N1CCC(c2noc(-c3ccc(Cl)cc3)n2)CC1	-5	-7
O=C1c2ccccc2-c2onc3c(N4CCOCC4)cc(Nc4ccc(F)cc4)c1c23	63*	-1
O=C(Nc1cc(F)cc(F)c1)N1CCCN(C2CCN(Cc3ccc(F)cc3)C2=O)CC1 (stereo unspecified)	18	7
COc1ccc(NC(=O)CN(C)S(=O)(=O)c2ccc(Cl)cc2)cc1OC	9	-2
Cc1ccc(N2CC(C(=O)N(C)Cc3ccccc3)CC2=O)cc1Cl (stereo unspecified)	61*	-1
O=C(NCc1ccc(Cl)cc1)c1nc(-c2ccncc2)cs1	66*	-2
O=[N+]([O-])C1CCC2C(C1)N1C=NNC1C1NN=CN21 (stereo unspecified)	-3	nt
COc1ccc(CCNC(=O)CCN2N=C(c3ccc(C)cc3)CCC2=O)cc1OC	87*	-16
Cc1cccc(-n2nc3c(c2NC(=O)C24CC5CC(CC(C5)C2)C4)CS(=O)(=O)C3)c1C	10	-7
Cc1ccc(S(=O)(=O)C(CN)c2cccs2)cc1 (stereo unspecified)	-16	69*
OC(c1ccc2c(c1)OCO2)c1nccc2ccccc12 (stereo unspecified)	5	-7
COc1ccc(Cl)cc1NC(=O)C(Cc1ccccc1)N1C(=O)C2C3CCC(C3)C2C1=O (stereo unspecified)	32	-1
CSc1nnc2c(n1)OC(c1ccncc1)Nc1ccc(Br)cc1-2 (stereo unspecified)	54*	-5
Cn1nc(C(=O)NCc2ccc(F)cc2)c2c1CCN(C(=O)C1CC1)C2	29	-8
Cc1cccn2c(=O)c3cc(C(=O)NCc4ccccc4)c(=N)n(Cc4ccco4)c3nc12	38	12
CN1C(=O)C2(CCN(S(=O)(=O)c3ccc(Br)cc3)C2)c2ccccc21 (stereo unspecified)	10	-4
O=C(NC(Nc1ccccc1Cl)C(Cl)(Cl)Cl)c1cccc([N+](=O)[O-])c1 (stereo unspecified)	74*	-4
CC(C)(C)NCC(O)COc1ccc(C23CC4CC(CC(C4)C2)C3)cc1 (stereo unspecified)	100*	0
O=C(NCc1cccc(F)c1)C1CCN(c2cncnc2N2CCCC2)CC1	17	-9
